Assay outcomes from PubChem.
TLR9-MyD88 block = inhibitors of human TLR9-MyD88 binding; CHO BLA complementation TLR9-MyD88, CCF4 FRET ratio; inhibition, % at 4.98 µM; AID 504734; 0.21% of 340,000 active; Q9NR96+Q99836;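 active = inhibition above the mean over all tested compounds plus 3 SD, cut at about 21% in these data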
NOD2 RIPK2 PPI = blocks binding of human NOD2 to RIPK2; AID 624267; inhibition, % at 4.98 µM; O43353; 0.38% of 360,000 active; CHO BLA complementation NOD2-RIPK2, CCF4 ratio; in the data active = inhibition above about 21%
GRK2 aptamer HTS = blocks RNA aptamer binding to human GRK2; P25098; bead flow cytometry, FAM-aptamer displacement from GRK2; inhibition of aptamer binding, % at 10 µM; 0.59% of 330,000 active; AID 488847;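 active = inhibition of aptamer binding above 40%, roughly 3 SD of noise, on plates passing a quality check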;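 also: median bead fluorescence of bound FAM aptamer so fluorescent compounds give negative values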
ANO1 activ = mouse TMEM16A channel activation, primary screen | Q8BHY3 | HEK293 TMEM16A/YFP-H148Q/I152L, iodide quench fluorescence; active compounds read low | B-score at 10 µM | 0.3% of 340,000 active;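 active = fluorescence-ratio B-score plate-corrected deviation score at least 3 library SD below zero, with starting fluorescence score within 5 deviations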;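 also: channel opened by trigger with iodide after compound preincubation; score built on the fluorescence ratio of max minus min over baseline; more negative score means more quench and so TMEM16A activation or potentiation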
TLR4-MyD88 BLA = blocks binding of human TLR4 to MyD88; O00206+Q99836; HeLa CL3-4 TLR4/MyD88 BLA complementation, FRET ratio; inhibition, % at 8.4 µM; 0.18% of 200,000 active; AID 861; in the data active = inhibition above about 25%
ANO1 block = mouse TMEM16A channel inhibition, primary screen | AID 588511 | normalized B-score (activity score, 25-100; higher = stronger inhibition) at 10 µM | 1.2% of 310,000 active | Q8BHY3 | HEK293 TMEM16A/YFP iodide influx fluorescence, ionomycin;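 active = ratio plate-corrected score three or more library SD toward inhibition, starting fluorescence score within five deviations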;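 also: score derived from kinetic fluorescence span divided by baseline fluorescence per well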
NOD2 RIPK2 conf = confirmation of human NOD2-RIPK2 interaction inhibitors; shares compounds with NOD2 RIPK2 PPI; CHO cells, NOD2-RIPK2 BLA complementation, CCF4 FRET; inhibition, % at 4.98 µM; 70% of 1,200 active; AID 624370;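 active = mean inhibition across replicates above a set limit taken from the earlier primary screen, cut at about 21% in these data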
BLA counter = hits BLA reporter in NOD2-RIPK2 inhibitor counterscreen. inhibition, % at 4.98 µM. CHO BLA reporter, CCF4 FRET ratio. 57% of 1,200 active. shares compounds with NOD2 RIPK2 PPI;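 active = mean inhibition above the low-control mean inhibition plus three low-control SD, cut at about 11% in these data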
Large screens that a line does not name were inactive (follow-up assays come after a bar, where shown). A selection: hits, their analogues and other compounds. The true share with any hit is near 2.2%.

Cc1c(C(=O)OCC(=O)c2ccc3c(c2)OCCO3)oc2ccccc12	NOD2 RIPK2 PPI 26 (no result: ANO1 activ) | NOD2 RIPK2 conf inactive | BLA counter inactive
O=C(C=C=Nc1ccccc1)C(=O)N=C=Cc1ccccc1	NOD2 RIPK2 PPI 27.8 (no result: TLR4-MyD88 BLA) | NOD2 RIPK2 conf inactive | BLA counter inactive
O=C1C=CC2C3C(=O)N(c4ccccc4)C(=O)C3C1N2Cc1ccccc1 (centres undefined)	NOD2 RIPK2 PPI 68 (no result: GRK2 aptamer HTS, TLR4-MyD88 BLA, ANO1 block) | NOD2 RIPK2 conf 75 | BLA counter inactive
COc1ccc(/C=C2/CCC(CN3CCOCC3)C2=O)cc1 (centres undefined)	NOD2 RIPK2 PPI 34 (no result: GRK2 aptamer HTS, TLR4-MyD88 BLA, ANO1 block) | NOD2 RIPK2 conf 92 | BLA counter 18
COc1ccc(C)c2sc(NC(=O)c3cccc(N4C(=O)CCC4=O)c3)nc12	NOD2 RIPK2 PPI 21.7 (no result: TLR4-MyD88 BLA) | NOD2 RIPK2 conf inactive | BLA counter inactive
CN(C)S(=O)(=O)c1cc(NC(=O)COC(=O)C2COc3ccccc3O2)ccc1Cl (centres undefined)	none
O=C1CCC(=O)N1c1nc2n(n1)C(c1ccccc1)C=C(c1ccc(Br)cc1)N2 (centres undefined)	NOD2 RIPK2 PPI 38.9 | NOD2 RIPK2 conf inactive | BLA counter 11.7
O=C(NCC1CCCO1)C1CCN(C2CCN(CCCC3CCCC3)CC2)CC1 (centres undefined)	none
COc1ccc(-c2nsc(SCC(=O)Nc3cc(C)on3)n2)cc1	none
CSc1ccccc1NC(=O)Nc1cccc(F)c1	none
OC[C@@H]1[C@@H](c2ccc(F)cc2)C(c2cccc(Cl)c2)=NN1c1ccccc1	NOD2 RIPK2 PPI 29 (no result: ANO1 activ, TLR4-MyD88 BLA, ANO1 block) | NOD2 RIPK2 conf 30 | BLA counter 54
O=C(Nc1ccc2c(c1)OCO2)C1CCN(Cc2cc3c(cc2O)OCO3)CC1	none (no result: TLR4-MyD88 BLA)
CC(C)c1ccc(NC(=O)C2CC(=O)N(C3CCCC3)C2)cc1 (centres undefined)	none (no result: TLR4-MyD88 BLA)
COCC(=O)O[C@]1(CCN(C)CCCc2nc3ccccc3[nH]2)CCc2cc(F)ccc2[C@@H]1C(C)C	NOD2 RIPK2 PPI 25 (no result: TLR4-MyD88 BLA) | NOD2 RIPK2 conf inactive | BLA counter inactive
CN(C)CCC(=O)C(Cc1ccccc1)c1ccccc1 (centres undefined)	NOD2 RIPK2 PPI 35 (no result: TLR4-MyD88 BLA) | NOD2 RIPK2 conf 28 | BLA counter inactive
Cc1c(N=C2N=C(NC(=O)c3ccc(F)cc3)c3ccccc32)c(=O)n(-c2ccccc2)n1C	none
CCc1noc(C)c1C(=O)NCCN1C(=O)S/C(=C\c2ccccc2F)C1=O	none (no result: GRK2 aptamer HTS, ANO1 activ, TLR4-MyD88 BLA, ANO1 block)
O=c1c(O)c(-c2cccs2)oc2ccc(Cl)cc12	TLR9-MyD88 block 21.0, NOD2 RIPK2 PPI 44.5 | NOD2 RIPK2 conf 45.4 | BLA counter 51.6
Cc1cccc(-c2noc(CCCC(=O)NC3CCCCC3)n2)c1	none (no result: TLR4-MyD88 BLA)
COC(=O)C[C@@H]1C=C[C@H](NC(=O)Nc2cc(F)ccc2F)[C@@H](CO)O1	none (no result: TLR9-MyD88 block, GRK2 aptamer HTS, ANO1 activ, TLR4-MyD88 BLA, ANO1 block)
CCOc1ccc(C(=O)NC(=S)NCc2cccnc2)cc1[N+](=O)[O-]	none
Cc1ccc(NC(=O)C(OC(=O)c2ccc(O)cc2)c2ccccc2)cc1Cl (centres undefined)	NOD2 RIPK2 PPI 35 | NOD2 RIPK2 conf inactive | BLA counter inactive
Nc1ncnc2c1ncn2[C@@H]1O[C@H](CNC(=O)[C@@H](N)Cc2ccc(C(=O)c3ccccc3)cc2)[C@@H](O)[C@H]1O	none (no result: TLR9-MyD88 block, GRK2 aptamer HTS, ANO1 activ, TLR4-MyD88 BLA, ANO1 block)
O=C(NC(=S)NNC(=O)c1ccc(Cl)cc1Cl)c1cccnc1	none
CCc1cc(-c2[nH]ncc2-c2nc3ccccc3n2C)c(O)cc1O	none (no result: TLR4-MyD88 BLA)
CC1(c2ccc3ccccc3c2)NC(=O)N(CC(=O)N2CCCC(C(F)(F)F)C2)C1=O (centres undefined)	NOD2 RIPK2 PPI 28 (no result: TLR4-MyD88 BLA, ANO1 block) | NOD2 RIPK2 conf inactive | BLA counter inactive
Cc1ccc(C(=O)COC(=O)CN2C(=O)C3CC=CCC3C2=O)cc1C (centres undefined)	none (no result: GRK2 aptamer HTS, ANO1 activ, TLR4-MyD88 BLA, ANO1 block)
O=C(Nc1ccc2c(c1)OCCO2)C(c1ccc(C(F)(F)F)cc1)n1c(=O)c(-c2cc3ccccc3[nH]2)nc2ccccc21 (centres undefined)	NOD2 RIPK2 PPI 48 (no result: TLR9-MyD88 block, GRK2 aptamer HTS, ANO1 activ, TLR4-MyD88 BLA, ANO1 block) | NOD2 RIPK2 conf 44 | BLA counter 66
OC[C@@H]1[C@@H](c2ccc(Cl)cc2)C(c2cccc(Cl)c2)=NN1c1ccccc1	NOD2 RIPK2 PPI 34.3 (no result: ANO1 activ, TLR4-MyD88 BLA, ANO1 block) | NOD2 RIPK2 conf 29.7 | BLA counter 59.4
COc1ccc(/C=C2\CN(Cc3ccccc3)C/C(=C\c3ccc(OC)c(O)c3)C2=O)cc1O	NOD2 RIPK2 PPI 26 (no result: TLR4-MyD88 BLA) | NOD2 RIPK2 conf 27 | BLA counter inactive
CCOC(=O)c1cc2cc([N+](=O)[O-])ccc2oc1=O	none (no result: TLR4-MyD88 BLA)
CCOC(=O)N1CCN(C(C(=O)NC2CCCC2)C(C)C)CC1 (centres undefined)	none (no result: TLR9-MyD88 block, GRK2 aptamer HTS, ANO1 activ, TLR4-MyD88 BLA, ANO1 block)
O=C(Cn1nc(C(=O)O)c2ccccc2c1=O)Nc1cccc(S(=O)(=O)N2CCCC2)c1	none (no result: GRK2 aptamer HTS, TLR4-MyD88 BLA, ANO1 block)
CN1/C(=C\C=Nc2ccc3ccccc3c2)C(C)(C)c2ccccc21	none
COC(=O)Cc1ccc(NC(=S)N2CCN(c3ccc(F)cc3)CC2)cc1	none
C[C@H](NC(=O)N1CCn2c1nc1ccccc12)C(=O)N1CCCCC1	NOD2 RIPK2 PPI 21 (no result: TLR4-MyD88 BLA) | NOD2 RIPK2 conf inactive | BLA counter inactive
Cc1cc(NC(=O)CCN2C(=O)/C(=C/c3ccccc3Cl)SC2=S)no1	NOD2 RIPK2 PPI 33.9 | NOD2 RIPK2 conf inactive | BLA counter inactive
COc1ccccc1NS(=O)(=O)c1ccc2ccccc2c1	none (no result: TLR4-MyD88 BLA)
Cc1ccc(S(=O)(=O)N2CCC(=O)N(C(COCc3ccccc3)Cc3ccccc3)CC2)cc1 (centres undefined)	none
COc1ccccc1-c1nnc(Nc2nc3c(OC)cccc3s2)o1	NOD2 RIPK2 PPI 26 | NOD2 RIPK2 conf inactive | BLA counter inactive
O=c1oc(-c2ccccc2)cc(Cl)c1Cl	NOD2 RIPK2 PPI 60 (no result: TLR4-MyD88 BLA) | NOD2 RIPK2 conf 57 | BLA counter inactive
O=C(CS(=O)(=O)Cc1ccccc1)c1ccccc1	none (no result: GRK2 aptamer HTS, ANO1 activ, TLR4-MyD88 BLA, ANO1 block)
Fc1ccc(NC(=S)N2CCCN(c3ccc(C(F)(F)F)cn3)CC2)c(F)c1	none (no result: TLR4-MyD88 BLA)
O=C1C=C(c2ccccc2)C(=O)N1Nc1ccccc1	NOD2 RIPK2 PPI 49 | NOD2 RIPK2 conf 78 | BLA counter inactive
COc1ccc(OCCN2CCC(C(=O)NC(c3ccc(C)cc3)c3ccccn3)CC2)cc1 (centres undefined)	NOD2 RIPK2 PPI 21.3 (no result: TLR9-MyD88 block, GRK2 aptamer HTS, ANO1 activ, TLR4-MyD88 BLA, ANO1 block) | NOD2 RIPK2 conf inactive | BLA counter inactive
O=C(Nc1ccc2c(c1)OCCO2)C(c1ccncc1)n1c(=O)c(-c2cc3ccccc3[nH]2)nc2ccccc21 (centres undefined)	NOD2 RIPK2 PPI 34 (no result: TLR9-MyD88 block, GRK2 aptamer HTS, ANO1 activ, TLR4-MyD88 BLA, ANO1 block) | NOD2 RIPK2 conf 37 | BLA counter 58
O=C(Nc1ccc2nc3n(c(=O)c2c1)CCCCC3)c1c(F)ccc([N+](=O)[O-])c1F	NOD2 RIPK2 PPI 22.7 (no result: TLR4-MyD88 BLA) | NOD2 RIPK2 conf 22.9 | BLA counter inactive
